Sampled rows, rich in hits. Any-hit rate of the full collection: about 1.4%.
HttQ103 aggreg: inhibitors of mutant huntingtin aggregate formation in PC12 cells; actives 1.1% (n = 220,000); PC12 HttQ103-GFP aggregates, Acumen cytometry, 40 h; Potency, µM (highest dose often 46.1 µM), hits mostly inhibitors; AID 1688; also: nearly all actives have a fitted effect of over 60% in size
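Quantitative HTS on tebufenozide-induced (100 nM) PC12 cells stably expressing polyQ103 Huntingtin exon 1–GFP. Reduction of bright GFP aggregates, detected by laser scanning cytometry after lysis, identified actives across the titration.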
HTT cytoprotect: protects HTT-Q103 PC12 cells, measured by ATP. PC12 HTT-Q103 induced, cytoprotection, ATP luminescence, 40 h. Potency, µM (doses to about 56.4 µM), most hits filed as activators. actives 0.14% (n = 230,000). AID 1471; also: nearly all actives have a fitted effect of over 45% in size
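PC12 cells with ecdysone-inducible HTT exon 1 Q103-GFP, induced with 100 nM tebufenozide and co-treated with library compounds in a dose series (1536-well, 1500 cells/well). Cytoprotection read as ATP content by ATPlite luminescence.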
ERK EGF inh: EGF-driven ERK pathway inhibition; HEK293-V1b, EGF-stimulated phospho-ERK AlphaScreen; Potency, µM (titrated, usually from 11.5 µM), actives largely listed as inhibitors; actives 0.41% (n = 130,000); AID 1454; also: nearly all actives have a fitted effect of over 55% in size
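HEK293 cells stably expressing V1b receptor, serum-reduced (1% FBS) overnight, got compound for 30 min at 37C, then 25 nM EGF for 5 min. Lysate phospho-ERK read by AlphaScreen SureFire; AC50 from Hill fits.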
A number is an active result; – = inactive; ? = inconclusive; · = no result shown; [ ] = dose if it differs, or a comment. Calls follow the shape of the dose curve; as a rule, active = well fitted curve in the direction sought with a large enough effect; inconclusive = small, poorly fitted or top-dose-only effect, or another doubt; inactive = no such curve, though single readings can be large; an effect the other way counts as inactive or inconclusive.

SMILES	HttQ103 aggreg	HTT cytoprotect	ERK EGF inh
Cc1cc(C(=O)N/N=C/c2cccn2C)n[nH]1	–	–[10 µM]	–
Cc1ccsc1/C=N/NC(=O)c1ccc([N+](=O)[O-])cc1	–	–[10 µM]	–
CS(=O)(=O)Oc1ccc2c(c1)O/C(=C\C=C\c1ccccc1)C2=O	–[9.22 µM]	–[10 µM]	7.9µM
CCCC[C@@H]1C[C@H]1C(NC(=O)c1cccs1)c1ccccc1C(F)(F)F (some centres not stated)	·	–	–
Fc1ccc(CN(Cc2ccccc2)C(c2cccs2)c2nnnn2C2CCCCC2)cc1 (configuration not stated)	25µM	–	·
Cc1cc(N)c2ccccc2[n+]1CCCCCCCCCCCCCC[n+]1c(C)cc(N)c2ccccc21	·	–[1.9 µM]	28µM
Cc1ccc2c(c1)S/C(=C/c1ccc[n+](CCO)c1)N2C	–	–	–
COc1ccc(-c2ccccc2C2NC(C(=O)O)CCC2C)cc1 (configuration not stated)	·	–[10 µM]	·
O=S(=O)(O)c1cc(N=Nc2cccc3ccccc23)c(O)c2ncccc12	·	–[10 µM]	·
Nc1ccc(Cl)cc1[N+](=O)[O-]	·	–	·
CCOC(=O)CSc1c(-c2ccc(Cl)cc2)[nH]c2ccccc12	–	–[10 µM]	–
Cc1cc(C(=O)N/N=C/c2cc(Br)cc(Br)c2OC(=O)c2ccccc2)n[nH]1	4.47µM	–[10 µM]	–
COCCNC(=O)CN(C(=O)CCC(=O)Nc1ccccn1)c1ccccc1F	0.0045µM	–	–
C/C(=N/NC(=O)CNC(=O)c1ccccn1)c1ccccc1	–	–[10 µM]	–
COc1ccccc1CNc1cc(-c2ccccc2C)ncn1	·	–	·
O=NCc1ccc([N+](=O)[O-])o1	–	–	·
N=c1ccn(Cc2ccc(Cl)c(Cl)c2)cc1	2µM	–[0.074 µM]	·
CCN=C1S/C(=C\c2ccc(N3CCOCC3)cc2C)C(=O)N1CC	–	–[10 µM]	–
CCN(CC)S(=O)(=O)c1cccc(NC(=O)c2ccc(Br)cc2)c1	–	–[10 µM]	14.1µM
COc1ccc(CCNc2ncnc3c2oc2ccccc23)cc1OC	2µM	–	·
C/C(N)=C(/C#N)C(=O)CSc1nn(-c2ccc(Cl)cc2)c(=S)s1	?	–	?
Cc1cccc(N2CCN(C(=S)c3ccc([N+](=O)[O-])cc3)CC2)c1	–	–[10 µM]	18µM
COCCCNC(=O)c1ccc2c3c(onc13)-c1ccccc1C2=O	–[9.22 µM]	–[10 µM]	32µM
CC(C)C[C@@H](CC(=O)N[C@@H](CCCN)CC(=O)N[C@@H]1CCCC[C@H]1C(=O)N[C@H](CC(=O)N[C@@H](CCC(=O)O)CC(=O)O)Cc1c[nH]c2ccccc12)NC(=O)[C@@H]1CCCC[C@H]1N	·	–[1.9 µM]	–
CC(C)c1onc(C(=O)Nc2cccnc2Cl)c1[N+](=O)[O-]	–	–	–
SMILES	HttQ103 aggreg	HTT cytoprotect	ERK EGF inh
Cc1cc2sc(C)[n+](CCCOS(=O)(=O)O)c2cc1C	·	–[10 µM]	·
CC(C)CCSc1nc(N)c(C#N)cc1C#N	22µM	–[10 µM]	·
Cc1sc2nc(C(C)C)nc(SCC(=O)N3CCN(C(=O)c4ccco4)CC3)c2c1C	–	–	·
CN1CCCc2cc(C=O)ccc21	–	–[1.9 µM]	–
CCOCCCn1cc(C(=O)c2cc(Br)ccc2O)cc(C#N)c1=O	?	–	–
O=C(NNc1nc2ccccc2s1)c1ccc(F)cc1	–	–[10 µM]	–
Cc1cccc(CNc2ncnc3ccc(-c4cccnc4)cc23)c1	·	–	8.9µM
CC(=O)OCC1OC(C#CC2=CCCCC2)C=CC1OC(C)=O (configuration not stated)	·	–[10 µM]	·
OC[C@@H]1O[C@](CO)(O[C@H]2O[C@H](CO)[C@@H](O)[C@H](O)[C@H]2O)[C@H](O)[C@H]1O	–	–	·
O=C1CN=C(Nc2ccccc2Cl)N1c1ccccc1	2.8µM	–[10 µM]	·
O=C(NCCCNc1ccc(C(F)(F)F)cc1[N+](=O)[O-])c1ccc(Cl)cc1	11µM	–	·
CCCN1CCCc2cc(CN)ccc21	13µM	–[10 µM]	·
CN(C)Cc1cc(C(C)(C)c2cc(CN(C)C)c(O)c(CN(C)C)c2)cc(CN(C)C)c1O	40µM	·	–
Cc1cc(C)n2nc(SCc3nnc(SCCCCl)o3)nc2n1	–	–	·
COc1ccccc1-c1ccc2ncnc(N3CCN(C)CC3)c2c1	·	–	–
CN(C)C(=O)c1ccc(-c2nccc(-n3ccnc3)n2)cc1	·	–	·
CCC(=O)N1CCN(c2ccc(NC(=O)c3cc4ccccc4o3)cc2Cl)CC1	?	–[10 µM]	·
O=C(Nc1ccccc1)N1CC[C@@]2(CCCN(C(=O)c3cnccn3)C2)C1	·	?	–
O=C1C(NS(=O)(=O)c2ccc(Cl)cc2)=C(N2CCCCC2)C(=O)c2ccccc21	?	–[10 µM]	14µM
Cc1occc1C(=O)Nc1ccc(S(N)(=O)=O)cc1	–[9.22 µM]	–[10 µM]	–
Oc1c(N=Nc2ccccn2)ccc2ccccc12	3.2µM	–	·
COc1ccc(-c2nc3cnc(OC)nc3n(-c3ccccc3)c2=O)cc1	·	–	·
CCOC(=O)CSc1nc2cc(C(=O)N3CCCC3)ccc2c(=O)n1Cc1ccccc1	–	–	·
CN(C)Cc1ccccc1-c1nc(N(C)C)c2ccccc2n1	·	–	·
O=c1c2ccccc2nc2n1C(CSc1ccccc1)CS2 (configuration not stated)	–	–	–
SMILES	HttQ103 aggreg	HTT cytoprotect	ERK EGF inh
O=C(CN1CCN(Cc2ccccc2F)C1=O)NCc1cccnc1	–	–[10 µM]	·
C#CCCCO/N=C1/C[C@@H](O)[C@@H](O)[C@@H]2[C@@H]3C(=O)N(Cc4ccc5c(c4)OCO5)C(=O)[C@H]3CC[C@H]12	·	–[10 µM]	·
O=C(Nc1ccccc1N1CCCC1)c1cc(Cl)ccc1Cl	·	·	–
O=C1c2ccccc2CC[C@H]1CNCCc1ccc(O)cc1	·	–	–
COCCCNC(=O)c1ccccc1Oc1ccccc1	–	–	·
COc1ccc(-c2nc(C#N)c(NCCc3ccccc3)o2)cc1	–	–[10 µM]	28.2µM
O=C(O)c1ccc(Cl)c(Cl)c1	·	–	·
Cc1ccn2c(Nc3ccc4c(c3)OCO4)c(-c3ccccn3)nc2c1	–	–[10 µM]	–
C=CCCCCCC	·	–	·
Cc1cccc(NC(=S)NC(C)(C)CC(C)(C)C)c1	?	8.9µM	–
O=C(c1cc2cc([N+](=O)[O-])ccc2oc1=O)N1CCOCC1	–[9.22 µM]	–[10 µM]	–
O=C(N/N=C1/C[C@@H](O)[C@@H](O)[C@@H]2[C@@H]3C(=O)N(c4cccc(Oc5ccccc5)c4)C(=O)[C@H]3CC[C@H]12)OCc1ccccc1	·	–[10 µM]	·
Fc1ccc(C(CCCn2nnc(-c3cccnc3)n2)c2ccc(F)cc2)cc1	13µM	–	·
CCNc1ncc2ncc(=O)n(Cc3ccc(F)cc3)c2n1	·	–	·
N#C/C(=C\c1ccncc1)c1nc2ccccc2o1	–[9.22 µM]	–[10 µM]	–
O=C(Cc1cccs1)NCCSc1c(-c2ccc(Cl)cc2)[nH]c2ccccc12	22µM	·	–
CO[C@H]1C=CO[C@]2(C)Oc3c(C)c(O)c4c(O)c(c5c(c4c3C2=O)NC2(CCN(CC(C)C)CC2)N=5)=NC(=O)C(C)=CC=C[C@@H](C)[C@@H](O)[C@@H](C)[C@@H](O)[C@@H](C)[C@@H](OC(C)=O)[C@@H]1C	·	–	–
CNC(=O)COc1ncnc2sccc12	–	–	·
CCN(C(=O)COc1ncnc2sccc12)c1ccccc1	–	1µM	–

Screening results: PubChem, National Center for Advancing Translational Sciences (NCATS)
